# Several values for one entry are separate records, joined by “and”; a condition that tells them apart may be missing. Equal values may be shown once. Inconclusive results are not listed. Where a call stands in place of a potency, no number is given. Activity calls are given as the source filed them. The call rests on the fitted dose curve; in most records, active means well fitted inhibition curve with a large enough effect in the repeat runs; inconclusive means weak or mixed curves, or effect the other way; inactive means no such curve, though single readings can be large or run the other way.
# Target: Androgen receptor (Homo sapiens) (UniProt P10275)
# Sequence (P10275 whole entry, looked up): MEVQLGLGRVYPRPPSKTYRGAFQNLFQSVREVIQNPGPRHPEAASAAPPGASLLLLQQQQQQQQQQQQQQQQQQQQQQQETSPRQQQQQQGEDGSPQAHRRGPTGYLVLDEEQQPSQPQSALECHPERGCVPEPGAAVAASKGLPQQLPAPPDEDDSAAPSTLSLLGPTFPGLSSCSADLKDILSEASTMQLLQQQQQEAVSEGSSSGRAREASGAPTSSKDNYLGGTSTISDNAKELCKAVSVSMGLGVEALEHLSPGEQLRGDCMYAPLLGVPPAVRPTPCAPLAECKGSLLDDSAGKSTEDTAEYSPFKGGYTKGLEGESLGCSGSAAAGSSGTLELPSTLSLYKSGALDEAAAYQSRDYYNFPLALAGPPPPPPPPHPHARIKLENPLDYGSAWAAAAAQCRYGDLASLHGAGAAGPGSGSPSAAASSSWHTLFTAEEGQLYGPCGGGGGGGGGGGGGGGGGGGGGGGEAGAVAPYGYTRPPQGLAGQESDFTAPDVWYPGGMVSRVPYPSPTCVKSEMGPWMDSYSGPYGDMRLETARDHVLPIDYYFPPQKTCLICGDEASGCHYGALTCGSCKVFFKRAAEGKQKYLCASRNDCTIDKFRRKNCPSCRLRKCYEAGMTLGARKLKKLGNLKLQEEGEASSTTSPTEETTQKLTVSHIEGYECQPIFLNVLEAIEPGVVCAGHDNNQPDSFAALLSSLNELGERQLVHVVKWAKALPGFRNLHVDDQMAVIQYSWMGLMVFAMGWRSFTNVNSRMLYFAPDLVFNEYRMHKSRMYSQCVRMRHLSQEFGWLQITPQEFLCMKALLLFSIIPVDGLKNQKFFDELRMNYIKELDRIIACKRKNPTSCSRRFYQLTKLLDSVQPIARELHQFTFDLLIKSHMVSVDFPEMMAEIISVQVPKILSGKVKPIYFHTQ
# Assay: qHTS assay to identify small molecule antagonists of the androgen receptor (AR) signaling pathway using the MDA cell line (AID 743042; further: nearly all actives have a fitted effect of over 55% in size)
# Conditions: MDA-kb2 AR-luc, MMTV luciferase, R1881 antagonist, 16 h; series mostly up to 70.3 µM
# Text: U.S. Tox21 Program National Center for Advancing Translational Sciences [NCATS] NIH Chemical Genomics Center [NCGC] U.S. Environmental Protection Agency [EPA] National Institutes of Environmental Health Sciences [NIEHS] National Toxicology Program [NTP] U.S. Food and Drug Administration [FDA] Tox21 Assay Overview: Androgen receptor (AR), a nuclear hormone receptor, plays a critical role in AR-dependent prostate cancer and other androgen related diseases. Endocrine disrupting chemicals (EDCs) and their interactions with steroid hormone receptors like AR may cause disruption of normal endocrine function as well as interfere with metabolic homeostasis, reproduction, developmental and behavioral functions. To identify the compounds that inhibit AR signaling, MDA-kb2 AR-luc cell line (from ATCC, deposited by Wilson et al.) was used to screen the Tox21 10K compound library. MDA-kb2 AR-luc cell line is human breast carcinoma cell line that was stably transfected with a luciferase reporter gene under control of the MMTV promoter containing response elements for both androgen receptor (AR) and glucocorticoid receptor (GR).
# Tox21 Assay Protocol Summary: MDA-kb2 cells were dispensed at 3,000 cells/4 uL/well of culture medium into white wall/solid-bottom 1536-well plates using a Multidrop Combi (ThermoFisher Scientific, Waltham, MA) dispenser. After the assay plates were incubated at a 37C and 0% CO2 for 5 hr, 23 nL of compounds dissolved in DMSO, positive controls or DMSO only was transferred to the assay plate by a Pintool station (Kalypsys, San Diego, CA), followed by addition of 1 uL of agonist (R1881) in culture medium using a Bioraptr Flying Reagent Dispenser (FRD) workstation (Beckman Coulter, Indianapolis, IN, USA). The plates were incubated at a 37C and 0% CO2 for 16 h. After 15.5 h incubation, 1uL of CellTiter-Fluor reagent (Promega, Madison, WI) was added using a Bioraptr FRD to each plate for measuring cytotoxicity. The fluorescence intensity was quantified on a ViewLux plate reader (PerkinElmer, Shelton, CT) following 30 min incubation at 37C and 0% CO2. For measuring luciferase reporter gene activity, 4 uL of ONE-Glo reagent (Promega) was added to each plate using a Bioraptr FRD and luminescence was quantified on a ViewLux (PerkinElmer) plate reader after 30 min incubation at room temperature.
# Potency means the concentration at half of the fitted maximal effect.
row,SMILES,Potency
1,Cc1ccc(Nc2nccc(N(C)c3ccc4c(C)n(C)nc4c3)n2)cc1S(N)(=O)=O,11.9 µM (active)
2,CCOC(=O)CC(=O)C(=O)OCC,inactive
3,CCCCCCCCCCCCCCC[C@H](O)[C@@H](N)CO,inactive
4,CC(C)(C)CC(C)(C)c1ccc(OCCO)cc1,11.9 µM (active) and 9.63 µM (active)
5,CC(C)(O)c1ccccc1CC[C@@H](SCC1(CC(=O)O)CC1)c1cccc(/C=C/c2ccc3ccc(Cl)cc3n2)c1,inactive
6,COc1cc2c(N3CCN(C(=O)Nc4ccc(OC(C)C)cc4)CC3)ncnc2cc1OCCCN1CCCCC1,inactive
7,CC(=O)Nc1ccc(N)cc1,inactive
8,CCOC(=O)C(C)Oc1ccc(Oc2nc3ccc(Cl)cc3o2)cc1 (stereo not given),inactive
9,CCCC(=O)O[C@]1(C(=O)COC(=O)CC)CC[C@H]2[C@@H]3CCC4=CC(=O)CC[C@]4(C)[C@H]3[C@@H](O)C[C@@]21C,inactive
10,N#C/C(=C1\SCC(c2ccccc2Cl)S1)n1ccnc1 (stereo not given),inactive
11,NCC1CCCC(CN)C1 (stereo not given),inactive
12,CCC(C(=O)OCCN(CC)CC)c1ccccc1 (stereo not given),inactive
13,CCCCC1C(=O)N(c2ccccc2)N(c2ccc(O)cc2)C1=O (stereo not given),12.7 µM (active)
14,COc1ccc(CCC(=O)c2c(O)cc(O[C@@H]3O[C@H](CO)[C@@H](O)[C@H](O)[C@H]3O[C@@H]3O[C@@H](C)[C@H](O)[C@@H](O)[C@H]3O)cc2O)cc1O,inactive
15,C=CCOC(=O)/C=C\C(=O)OCC=C,inactive
16,OCC1CC=CCC1 (stereo not given),inactive
17,O=C(CCC1CCN(Cc2ccccc2)CC1)c1ccc2c(c1)NCCCC2,29.8 µM (active)
18,CO[C@H]1C=CO[C@@]2(C)Oc3c(C)c(O)c4c(O)c(c5c(c4c3C2=O)=NC2(CCN(CC(C)C)CC2)N=5)NC(=O)/C(C)=C\C=C/[C@H](C)[C@H](O)[C@@H](C)[C@@H](O)[C@@H](C)[C@H](OC(C)=O)[C@@H]1C,inactive
19,CC1(C)C2=CCCC(C)(C)[C@]23CC[C@H]1C3,inactive
20,CCCOC(=O)c1ccc(N)cc1,inactive

row,SMILES,Potency
1,COc1cc2c(cc1OC)-c1cc(=Nc3c(C)cc(C)cc3C)n(C)c(=O)n1CC2,29.8 µM (active)
2,CCCOC(=O)c1ccc(C(=O)OCCC)nc1,inactive
3,Cc1cc(O)c2c(O)c3c(O)cccc3cc2c1,inactive
4,COCc1c(C(C)C)nc(C(C)C)c(/C=C/[C@@H](O)C[C@@H](O)CC(=O)O)c1-c1ccc(F)cc1,inactive
5,CNC(=O)N(c1ccccc1)c1ccccc1,inactive
6,CC(=O)[C@H]1CC[C@H]2[C@@H]3C[C@H](C)C4=CC(=O)CC[C@]4(C)[C@H]3[C@@H](O)C[C@]12C,inactive
7,O=C(N/N=C/c1ccc([N+](=O)[O-])o1)c1ccc(O)cc1,4.52 µM (active)
8,O=C(CCCCCCCCC#CI)Oc1ccccc1,inactive
9,c1cnc2c(n1)CCCC2,inactive
10,O=C(O)Cc1ccc(-c2ccccc2)cc1,inactive
11,CCCCCCCCSCCO,inactive
12,CCOC(=O)/C=C/C(=O)O,inactive
13,C[Si]1(C)O[Si](C)(C)O[Si](C)(C)O1,inactive
14,Nc1ccc(Cl)cc1[N+](=O)[O-],inactive
15,OC(CCCN1CCCCC1)(c1ccccc1)c1ccccc1,inactive
16,Fc1ccccc1[C@@H](F)COC1CCC(Nc2ncnc3[nH]ncc23)CC1 (stereo not given in full),19.3 µM (active)
17,O=[N+]([O-])c1cccc(S(=O)(=O)NCCNS(=O)(=O)c2cccc([N+](=O)[O-])c2)c1,inactive
18,CC(=O)OCC(=O)[C@H]1CC[C@H]2[C@@H]3CCC4=CC(=O)CC[C@]4(C)[C@H]3CC[C@]12C,inactive
19,CCOC(=O)[C@@H](C)Oc1ccc(Oc2nc3ccc(Cl)cc3o2)cc1,inactive
20,CCCc1c(OCCCOc2ccc(OCC(=O)O)cc2)ccc(C(C)=O)c1O,inactive

# Source: PubChem BioAssay (Tox21)
